# Biological target: Acyl-protein thioesterase 1 (Homo sapiens) (UniProt O75608)
# Experiment: LYPLA1 enzyme kinetics with inhibitors – biochemical, substrate-based fluorescence, Ki, Km, late-stage follow-up (AID 651998)
# Details: recombinant LYPLA1, resorufin acetate hydrolysis fluorescence, without test compound, enzyme Km for substrate
# Chain of Acyl-protein thioesterase 1 (Homo sapiens) (O75608 whole entry, looked up): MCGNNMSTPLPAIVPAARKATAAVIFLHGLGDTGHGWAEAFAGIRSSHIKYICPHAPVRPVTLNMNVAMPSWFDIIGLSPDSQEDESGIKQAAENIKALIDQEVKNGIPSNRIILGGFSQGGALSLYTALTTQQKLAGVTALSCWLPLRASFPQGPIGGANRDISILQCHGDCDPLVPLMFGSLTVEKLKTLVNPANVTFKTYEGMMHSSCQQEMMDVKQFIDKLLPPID
smiles,measurement,value
O=C(CN1CCN(C(=O)c2ccco2)CC1)Nc1cc(C(F)(F)F)ccc1Cl,Km,28.3 µM
